Compound activity as filed in PubChem BioAssay.
PI4K2A block: blocks human PI4K2A kinase activity | Q9BTU6 | purified PI4K2A, ADP-Glo luminescence, 1 h; hits give low values | activity change, negative = inhibition, % at 76.9 µM | hit rate 0.13% among 420,000 | AID 1346378; in the data active = activity change below about -50%; inconclusive = mostly about -30% to -49%
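PI4K2A activity was measured by ADP-Glo luminescence: enzyme (4 ug/mL stock) and phosphatidylinositol (1.2 mM stock) in Tris pH 7.5/MgCl2/EGTA/Triton X-100 buffer were reacted with ATP (300 microM stock) for one hour at ambient temperature.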
Nrf2 inh: Nrf2 pathway inhibition. A549 ARE-Fluc reporter, luciferase luminescence, 18-24 h. Potency, µM (top dose mostly 46 µM), actives largely listed as inhibitors. hit rate 2.1% among 360,000; also: nearly all actives have a fitted effect of over 60% in size
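Quantitative HTS in A549 cells stably bearing an antioxidant response element-firefly luciferase construct. Inhibition of Nrf2-driven transcription was scored by luminescence after 18-24 h of compound exposure at 37 °C.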
A549 tox-1: counter-screen for Nrf2 inhibitors: cytotoxicity in A549 cells. A549 ARE-Fluc cells, CellTiter-Fluor viability, 18-24 h. Potency, µM (series often up to 46 µM), most hits filed as inhibitors. hit rate 0.16% among 390,000
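A549 ARE-Fluc cells in 5% FBS OPTI-MEM, 5000 cells/well, rested 2 h then exposed to compounds in concentration-response for 18-24 h at 37 °C. Viability by CellTiter-Fluor fluorescence (Ex 405/Em 525) after 30 min; luciferase luminescence (BugLite, 15 min, RT) read afterwards.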
KB-V1 cytotox: kills drug-selected multidrug resistant KB-V1 cells | AID 1347076 | Potency, µM (titrated, usually from 46.1 µM), actives largely listed as cytotoxic | KB-V1 MDR cells viability, CellTiter-Glo, 72 h | hit rate 3.4% among 400,000; also: nearly all actives have a fitted effect of over 60% in size
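KB-V1, DMEM (no phenol red) + 10% FBS; cpd pin-transferred, titration series; 72 h, 37 degrees C; CellTiter-Glo, luminescence. Data normalized, curve-fit.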
KB-3-1 cytotox: KB-3-1 parental cell cytotoxicity. KB-3-1 viability, CellTiter-Glo ATP luminescence, 72 h. hit rate 1.4% among 400,000. Potency, µM (series often up to 46.1 µM), actives largely listed as cytotoxic; also: nearly all actives have a fitted effect of over 60% in size
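KB-3-1 cells, DMEM (no phenol red) + 10% FBS; compound by pin transfer, 72 h, 37 °C. Readout: CellTiter-Glo luminescence after 10 min. Data normalized, curve-fitted.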
Giardia killer: Giardia lamblia killing. hit rate 0.15% among 340,000. activity change, % at 7.66 µM, hits read low. Giardia lamblia trophozoite viability; in the data active = activity change below about -80%; inconclusive = between about -30% and that limit;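 also: parasites exposed to compound for two days anaerobically before the ATP read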
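Trophozoite viability was measured as ATP-dependent luminescence, read 15-30 min after reagent addition. Before that, parasites at 100 cells/well were exposed to compounds for 48 h, anaerobically, at 37 deg C.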
FLuc counter 3: blocks purified firefly luciferase in Nrf2 counterscreen. shares compounds with Nrf2 inh. purified firefly luciferase, luminescence inhibition. Potency, µM (top dose mostly 57.5 µM), usual class: inhibitors. hit rate 4% among 1,400. AID 720522; also: nearly all actives have a fitted effect of over 65% in size
Target sequence (P08659 whole entry, looked up): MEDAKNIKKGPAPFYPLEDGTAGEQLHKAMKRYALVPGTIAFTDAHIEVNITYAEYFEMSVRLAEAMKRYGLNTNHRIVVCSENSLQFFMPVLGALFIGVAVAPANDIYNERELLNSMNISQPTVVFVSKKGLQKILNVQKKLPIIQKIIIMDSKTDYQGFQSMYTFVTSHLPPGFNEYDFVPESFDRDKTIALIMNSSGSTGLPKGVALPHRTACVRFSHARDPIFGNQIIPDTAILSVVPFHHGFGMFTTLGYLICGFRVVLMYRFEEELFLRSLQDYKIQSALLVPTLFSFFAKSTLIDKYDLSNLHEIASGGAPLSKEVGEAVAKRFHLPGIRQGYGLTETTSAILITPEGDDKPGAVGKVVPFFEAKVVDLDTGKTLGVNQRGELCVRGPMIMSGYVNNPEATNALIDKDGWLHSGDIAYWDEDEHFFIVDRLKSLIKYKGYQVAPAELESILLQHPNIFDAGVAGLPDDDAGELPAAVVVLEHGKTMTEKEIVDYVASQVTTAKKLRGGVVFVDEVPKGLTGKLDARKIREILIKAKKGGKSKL
A549 tox-2: toxic to A549 ARE-Fluc cells in Nrf2 counterscreen; shares compounds with Nrf2 inh; A549 ARE-Fluc cells, cytotoxicity counterscreen; Potency, µM (series often up to 46.1 µM), most hits filed as inhibitors; hit rate 2% among 1,400; AID 720523;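 also: cells exposed to compounds for 18 to 24 hours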
ARE-Fluc inh: confirmation of Nrf2 inhibitors in A549 ARE reporter cells; shares compounds with Nrf2 inh; AID 720524; hit rate 74% among 1,400; Potency, µM (titrated, usually from 46.1 µM), actives largely listed as inhibitors; A549 ARE-firefly luciferase reporter, luminescence; also: nearly all actives have a fitted effect of over 65% in size
Hits are given with their value; 0 = inactive; ? = inconclusive; - = no result shown. Shown are actives, neighbours in structure and some others; about 5.7% of the full set was active somewhere. Unless noted, calls follow the shape of the dose curve; as a rule, active = well fitted curve in the direction sought with a large enough effect; inconclusive = small, poorly fitted or top-dose-only effect, or another doubt; inactive = no such curve, though single readings can be large; an effect the other way counts as inactive or inconclusive.

SMILES	PI4K2A block	Nrf2 inh	A549 tox-1	KB-V1 cytotox	KB-3-1 cytotox	Giardia killer	FLuc counter 3	A549 tox-2	ARE-Fluc inh
O=C(Cn1cnc2ccccc21)Nc1ccc(SC(F)F)cc1	0	4.1µM	0	?	0	0	0	0	?
Cc1[nH]n2c(=O)c3c(nc2c1-c1ccc(F)cc1)CCCC3	0	?	0	0	?	0	-	-	-
Cc1ccc(NC(=S)NC(=O)c2ccc(F)cc2)cc1S(=O)(=O)Nc1ccccc1Cl	0	7.3µM	?	?	23µM	0	0	0	?
C[C@H]1C[C@@H]2[C@H]([C@@H](O)C[C@@]3(C)[C@H]2CC[C@]3(O)C(=O)CO)[C@@]2(C)C=CC(=O)C=C12	0	0.026µM	0	0	0	0	0	0	0.033µM
CCN(CC)S(=O)(=O)c1cc(NC(=O)CNc2cccc(S(=O)(=O)N3CCCC3)c2)ccc1C	0	5.2µM	0	21µM	2.9µM	0	0	0	8.2µM
CCC(NC(=O)c1cc(COc2ccc(C)nc2)on1)c1ccc(C)cc1 (centres undefined)	0	8.2µM	0	-	-	0	0	0	?
COc1cc(C2CC(=O)c3c([nH]c(C(=O)OCc4ccc(C)cc4)c3C)C2)cc(OC)c1OC (centres undefined)	0	2.31µM	0	-	-	-	0	0	4.61µM
Cc1nc(=S)c2ccccc2[nH]1	0	0	0	0	0	0	-	-	-
Cc1c(C(=O)NCc2ccccc2Cl)sc2nc3n(c(=O)c12)CCCCC3	0	4.6µM	0	0	0	-	0	0	0
Cc1cc2c(s1)c1cnn(Cc3c(C)cc(F)cc3C)c(=O)c1n2C	-	0	0	-	-	-	-	-	-
Oc1ccccc1-c1nnc2n1CCCCC2	0	?	0	0	0	0	-	-	-
c1ccc(CNC2CCC23CCC(c2ccccc2)CC3)cc1 (centres undefined)	0	-	-	-	-	-	-	-	-
COc1ccc(C(=O)Nc2ccc(Cl)c(S(=O)(=O)Nc3ccccc3OC)c2)cc1	0	7.3µM	0	2.3µM	?	0	?	0	9.2µM
CC(=O)Nc1ccc2nc(NS(=O)(=O)c3ccc(C)cc3)sc2c1	0	0	0	0	?	0	-	-	-
CC(=O)c1cccc(NS(=O)(=O)c2cc(-c3onc(C)c3C)ccc2C)c1	0	8.2µM	0	?	15µM	-	0	0	5.8µM
CC(=O)N1CCN(c2ccc(O)cc2)CC1	0	-	-	-	-	-	-	-	-
CC(C)CC[n+]1ccccc1/C=C/c1ccc(N(C)C)cc1	0	7.3µM	?	0	1.5µM	0	0	?	5.8µM
C=CCN1C(=O)[C@H](CC(=O)NCC23CC4CC(CC(C4)C2)C3)[C@@]2(C(=O)OCC)CCCC=C12	0	-	-	-	-	-	-	-	-
CC1Sc2ccc(S(=O)(=O)N3CCN(c4ccccc4)CC3)cc2NC1=O (centres undefined)	0	7.3µM	0	?	0	0	0	0	?
O=C(O[C@H]1CC[C@@]23CCCN2C(=O)CCC[C@H]3C1)N1CCCC1	0	-	-	-	-	-	-	-	-
O=C(NCCc1c[nH]c2ccccc12)OCc1cn(-c2cccc(C(F)(F)F)c2)nn1	0	-	-	-	-	-	-	-	-
Cc1ccc(-c2csc(NC(=O)c3cccc([N+](=O)[O-])c3)n2)cc1	0	?	0	0	0	0	0	0	1.5µM
COc1ccc(NC(=O)CN(C)C(=O)c2cccc(S(=O)(=O)N3CCN(c4ccc(F)cc4)CC3)c2)cc1	0	5.8µM	?	0	?	0	0	0	18µM
